# From PubChem BioAssay (EPA / NIEHS)
# Records with an inconclusive call do not appear. Calls of active or inactive are those of the source. How the source made its calls, unless noted: active means hit-call score of the fitted dose curve at least 0.9, where 1 is the maximum; inconclusive means response in the unintended direction; inactive means score below 0.9.
# Legend:
# [1] = target: human Peroxisome Proliferator-activated Receptor alpha (PPARa), PPARA (gene 5465) (UniProt Q07869); experiment: ATG_PPARa_TRANS: Attagene TRANS-FACTORIAL HepG2 Assay for human Peroxisome Proliferator-activated Receptor alpha (PPARa) (AID 2283001);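 on AC50: potency for gain of reporter signal over DMSO so agonist or activator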
# In short: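 HepG2 cells transiently transfected with multiplexed GAL4-UAS reporters driven by exogenous chimeric NR-Gal4 proteins; reporter mRNA measured after 24 h dosing. Read-out by RT-PCR, 6-FAM labelling, HpaI digestion and capillary electrophoresis; gain of signal versus DMSO.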
# [2] = target: Retinoic acid receptor alpha (Homo sapiens) (UniProt P10276); experiment: ATG_RARa_TRANS: Attagene TRANS-FACTORIAL HepG2 Assay for human Retinoic Acid Receptor alpha (RARa) (AID 2283005)
# In short: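 HepG2 transiently transfected with multiplex GAL4-UAS reporter units including a human RARa–GAL4 chimera; 24 h compound exposure. Reporter mRNA quantified by RT-PCR, 6-FAM labeling and capillary electrophoresis; gain of signal versus DMSO.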
# [3] = target: Peroxisome proliferator-activated receptor gamma (Homo sapiens) (UniProt P37231); experiment: ATG_PPARg_TRANS: Attagene TRANS-FACTORIAL HepG2 Assay for human Peroxisome Proliferator-activated Receptor-gamma (PPARg) (AID 2283007)
# In short: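 Human hepatoma HepG2, transient MRTU transfection, 24 h treatment. mRNA reporter signal by RT-PCR plus capillary electrophoresis, fluorescence detection; fitted for increase over DMSO negative control.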
# [4] = target: Nuclear receptor subfamily 1 group I member 2 (Homo sapiens) (UniProt O75469); experiment: ATG_PXR_TRANS: Attagene TRANS-FACTORIAL HepG2 Assay for human Pregnane X Receptor (PXR) (AID 2283008)
# In short: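 Measures mRNA induction of a GAL4-UAS-driven reporter in human HepG2 cells transiently expressing PXR fused to Gal4, following 24 h treatment. DMSO served as negative control and baseline.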
# [5] = target: human Retinoic Acid Receptor gamma (RARg), RARG (gene 5916) (UniProt P13631); experiment: ATG_RARg_TRANS: Attagene TRANS-FACTORIAL HepG2 Assay for human Retinoic Acid Receptor gamma (RARg) (AID 2283009)
# In short: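 HepG2 transiently transfected with GAL4-UAS reporter units and chimeric NR-Gal4 constructs; 24 h compound exposure. Reporter mRNA quantified by RT-PCR, FAM labeling, HpaI digestion and capillary electrophoresis; gain-of-signal versus DMSO.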
# [6] = target: human RAR-related Orphan Receptor beta (RORb), RORB (gene 6096) (UniProt Q92753); experiment: ATG_RORb_TRANS: Attagene TRANS-FACTORIAL HepG2 Assay for human RAR-related Orphan Receptor beta (RORb) (AID 2283010)
# In short: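 HepG2 cells transiently transfected with GAL4-UAS reporter units expressing chimeric NR-Gal4 protein; reporter mRNA measured 24 h after dosing by RT-PCR, 6-FAM labelling and capillary electrophoresis. Gain-of-signal fitted relative to DMSO baseline.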
# [7] = target: human Retinoic Acid Receptor beta (RARb), RARB (gene 5915) (UniProt P10826); experiment: ATG_RARb_TRANS: Attagene TRANS-FACTORIAL HepG2 Assay for human Retinoic Acid Receptor beta (AID 2283004)
# In short: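 HepG2 cells were transiently transfected with GAL4-UAS reporter units that report activity of exogenous chimeric NR-Gal4 proteins, then exposed to compound for 24 h. Reporter mRNA was quantified by RT-PCR with capillary electrophoresis fluorescence, as gain of signal over DMSO.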
# [8] = target: human Peroxisome Proliferator-activated Receptor delta (PPARd), PPARD (gene 5467) (UniProt Q03181); experiment: ATG_PPARd_TRANS: Attagene TRANS-FACTORIAL HepG2 Assay for human Peroxisome Proliferator-activated Receptor delta (PPARd) (AID 2283002)
# In short: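 HepG2 cells transiently transfected with GAL4-UAS multiplexed reporter units driven by exogenous chimeric NR-GAL4 proteins; 24 h compound exposure. Reporter mRNA measured by RT-PCR, 6-FAM primer extension, HpaI digestion and capillary electrophoresis; gain of signal fitted relative to DMSO.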
# [9] = read-out: Intercellular Adhesion Molecule 1 (ICAM1), ICAM1 (gene 3383); experiment: BSK_3C_ICAM1: BioMAP Diversity Plus: 3C Assay for Intercellular Adhesion Molecule 1 (ICAM1) Biomarker Activity (AID 2283003; active means hit-call score of the fitted dose curve at least 0.9, where 1 is the maximum; inactive means score below 0.9); conditions: primary human endothelial cells (HUVEC); actives raise or lower the signal
# In short: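 HUVEC primary cells stimulated under 3C conditions; ICAM1 measured by ELISA 24 h after compound dosing. Curves fitted bidirectionally against the DMSO baseline. Overt cytotoxicity checked by SRB staining of parallel cultures.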
# [10] = BSK_3C_Proliferation: Cell Proliferation Assessment in the BioMAP Diversity Plus: 3C Assay (AID 2283006; active means hit-call score of the fitted dose curve at least 0.9, where 1 is the maximum; inactive means score below 0.9;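 further: potency may reflect either rise or fall in cell number versus DMSO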); conditions: primary human endothelial cells (HUVEC)
# In short: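 Subconfluent HUVEC (3C system) cultured with chemical; relative cell number read at 48 h by sulforhodamine B total-protein staining (0.1% SRB after 10% TCA fixation, 560 nm). Bidirectional fit relative to DMSO.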
# Chain of Nuclear receptor subfamily 1 group I member 2 (Homo sapiens) (O75469 whole entry, looked up, the tested form may be a part): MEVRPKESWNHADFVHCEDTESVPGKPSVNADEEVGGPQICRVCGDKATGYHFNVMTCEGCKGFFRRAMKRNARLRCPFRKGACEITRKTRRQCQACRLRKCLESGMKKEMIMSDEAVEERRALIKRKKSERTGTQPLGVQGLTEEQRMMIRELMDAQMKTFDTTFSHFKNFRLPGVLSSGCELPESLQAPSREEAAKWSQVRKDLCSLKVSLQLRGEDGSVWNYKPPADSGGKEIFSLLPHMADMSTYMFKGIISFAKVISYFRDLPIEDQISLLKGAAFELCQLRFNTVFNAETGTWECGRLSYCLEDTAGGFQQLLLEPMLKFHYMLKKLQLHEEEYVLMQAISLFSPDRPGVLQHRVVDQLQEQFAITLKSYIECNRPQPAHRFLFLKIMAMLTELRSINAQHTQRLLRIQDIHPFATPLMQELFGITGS
# Chain of Retinoic acid receptor alpha (Homo sapiens) (P10276 whole entry, looked up, the tested form may be a part): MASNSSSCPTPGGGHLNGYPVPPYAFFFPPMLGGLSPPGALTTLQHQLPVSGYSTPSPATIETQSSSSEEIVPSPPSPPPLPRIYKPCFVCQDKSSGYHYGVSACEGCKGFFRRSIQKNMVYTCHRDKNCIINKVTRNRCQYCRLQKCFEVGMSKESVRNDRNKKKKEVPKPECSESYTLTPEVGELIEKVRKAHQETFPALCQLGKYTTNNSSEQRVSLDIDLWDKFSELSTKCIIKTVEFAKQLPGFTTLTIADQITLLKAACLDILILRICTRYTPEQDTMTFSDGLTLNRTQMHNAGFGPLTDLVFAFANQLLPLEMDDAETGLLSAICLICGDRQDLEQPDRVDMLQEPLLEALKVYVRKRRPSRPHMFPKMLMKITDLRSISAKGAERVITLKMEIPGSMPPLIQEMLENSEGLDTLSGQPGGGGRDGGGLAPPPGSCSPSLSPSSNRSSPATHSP
# Chain of Peroxisome proliferator-activated receptor gamma (Homo sapiens) (P37231 whole entry, looked up): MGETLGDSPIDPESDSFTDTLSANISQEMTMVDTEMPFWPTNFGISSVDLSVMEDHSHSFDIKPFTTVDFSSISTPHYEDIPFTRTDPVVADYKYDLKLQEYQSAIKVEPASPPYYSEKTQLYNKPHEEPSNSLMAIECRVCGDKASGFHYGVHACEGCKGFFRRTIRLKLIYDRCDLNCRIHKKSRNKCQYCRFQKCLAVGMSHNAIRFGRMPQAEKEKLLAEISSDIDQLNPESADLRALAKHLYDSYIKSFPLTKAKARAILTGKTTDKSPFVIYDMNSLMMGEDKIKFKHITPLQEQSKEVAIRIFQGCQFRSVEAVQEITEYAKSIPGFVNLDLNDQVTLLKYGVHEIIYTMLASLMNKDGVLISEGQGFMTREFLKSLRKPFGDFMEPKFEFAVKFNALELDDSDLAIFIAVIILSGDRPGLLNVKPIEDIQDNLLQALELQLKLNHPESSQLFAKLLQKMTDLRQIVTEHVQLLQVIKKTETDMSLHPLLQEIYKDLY
# Chain of human Retinoic Acid Receptor gamma (RARg), RARG (gene 5916) (P13631 whole entry, looked up, the tested form may be a part): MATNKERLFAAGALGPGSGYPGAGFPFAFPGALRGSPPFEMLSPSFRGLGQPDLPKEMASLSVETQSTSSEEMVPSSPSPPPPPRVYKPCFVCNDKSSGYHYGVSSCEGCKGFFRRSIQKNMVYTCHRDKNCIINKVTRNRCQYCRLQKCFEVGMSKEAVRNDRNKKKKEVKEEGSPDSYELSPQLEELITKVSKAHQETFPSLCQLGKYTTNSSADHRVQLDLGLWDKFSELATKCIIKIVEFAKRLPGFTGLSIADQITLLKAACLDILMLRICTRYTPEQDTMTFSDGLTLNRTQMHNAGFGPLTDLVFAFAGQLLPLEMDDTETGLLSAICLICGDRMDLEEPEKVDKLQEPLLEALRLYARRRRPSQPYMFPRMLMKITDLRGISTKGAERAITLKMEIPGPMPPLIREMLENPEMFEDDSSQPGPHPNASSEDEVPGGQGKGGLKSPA
# Chain of human RAR-related Orphan Receptor beta (RORb), RORB (gene 6096) (Q92753 whole entry, looked up, the tested form may be a part): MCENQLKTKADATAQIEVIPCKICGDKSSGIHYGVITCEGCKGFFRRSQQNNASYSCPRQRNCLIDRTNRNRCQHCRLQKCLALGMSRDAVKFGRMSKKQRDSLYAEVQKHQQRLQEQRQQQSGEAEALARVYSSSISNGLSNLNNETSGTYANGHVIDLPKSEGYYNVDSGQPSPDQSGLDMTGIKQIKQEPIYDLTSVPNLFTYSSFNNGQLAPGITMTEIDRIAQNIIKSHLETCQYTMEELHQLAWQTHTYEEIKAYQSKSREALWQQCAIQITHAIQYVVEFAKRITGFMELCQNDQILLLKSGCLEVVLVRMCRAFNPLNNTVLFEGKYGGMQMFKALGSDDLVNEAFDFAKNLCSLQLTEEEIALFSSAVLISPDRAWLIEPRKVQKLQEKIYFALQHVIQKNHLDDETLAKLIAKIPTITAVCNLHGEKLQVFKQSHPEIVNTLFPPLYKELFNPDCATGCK
# Chain of human Retinoic Acid Receptor beta (RARb), RARB (gene 5915) (P10826 whole entry, looked up, the tested form may be a part): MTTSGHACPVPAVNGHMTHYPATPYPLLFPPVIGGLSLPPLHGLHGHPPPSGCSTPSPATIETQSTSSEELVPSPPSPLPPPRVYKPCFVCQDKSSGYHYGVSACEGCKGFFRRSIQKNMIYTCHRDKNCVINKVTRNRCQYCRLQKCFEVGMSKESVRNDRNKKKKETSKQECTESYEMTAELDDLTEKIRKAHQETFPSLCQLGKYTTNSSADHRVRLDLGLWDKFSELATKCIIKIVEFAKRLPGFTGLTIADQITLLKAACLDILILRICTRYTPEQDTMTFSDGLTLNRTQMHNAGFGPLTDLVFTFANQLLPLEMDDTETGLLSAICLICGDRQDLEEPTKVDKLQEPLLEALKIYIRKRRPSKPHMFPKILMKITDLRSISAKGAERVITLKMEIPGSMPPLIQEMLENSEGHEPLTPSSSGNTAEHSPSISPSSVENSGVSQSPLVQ
# Chain of human Peroxisome Proliferator-activated Receptor alpha (PPARa), PPARA (gene 5465) (Q07869 whole entry, looked up, the tested form may be a part): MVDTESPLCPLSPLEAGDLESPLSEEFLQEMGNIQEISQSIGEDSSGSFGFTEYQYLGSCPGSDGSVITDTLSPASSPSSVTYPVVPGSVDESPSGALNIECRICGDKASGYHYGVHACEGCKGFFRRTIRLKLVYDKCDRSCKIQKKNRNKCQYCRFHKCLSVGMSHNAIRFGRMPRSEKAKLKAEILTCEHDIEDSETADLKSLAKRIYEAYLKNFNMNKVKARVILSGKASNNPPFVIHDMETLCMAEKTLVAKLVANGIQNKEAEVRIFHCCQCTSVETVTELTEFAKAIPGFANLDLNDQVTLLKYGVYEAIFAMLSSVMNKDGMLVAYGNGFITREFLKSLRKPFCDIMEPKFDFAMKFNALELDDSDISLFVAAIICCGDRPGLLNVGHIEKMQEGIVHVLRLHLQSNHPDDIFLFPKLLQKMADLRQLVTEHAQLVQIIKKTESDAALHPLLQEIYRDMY
# Chain of human Peroxisome Proliferator-activated Receptor delta (PPARd), PPARD (gene 5467) (Q03181 whole entry, looked up, the tested form may be a part): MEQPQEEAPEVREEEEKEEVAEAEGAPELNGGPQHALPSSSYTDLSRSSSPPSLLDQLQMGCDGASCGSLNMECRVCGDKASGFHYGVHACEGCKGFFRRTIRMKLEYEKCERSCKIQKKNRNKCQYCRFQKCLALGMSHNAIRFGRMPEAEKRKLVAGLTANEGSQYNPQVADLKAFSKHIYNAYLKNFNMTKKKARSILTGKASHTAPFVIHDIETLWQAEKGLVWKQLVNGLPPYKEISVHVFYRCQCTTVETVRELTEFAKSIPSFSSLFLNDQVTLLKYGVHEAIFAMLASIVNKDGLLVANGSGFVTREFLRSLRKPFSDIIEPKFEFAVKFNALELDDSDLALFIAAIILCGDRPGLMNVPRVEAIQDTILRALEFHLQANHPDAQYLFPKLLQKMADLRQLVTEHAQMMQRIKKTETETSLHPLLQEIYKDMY
compound,measurement,setting,value
CC(C)CC(C)CC(O)CC(C)C (configuration not stated),outcome,[1],inactive
same,outcome,[2],inactive
same,outcome,[3],inactive
same,outcome,[4],inactive
same,outcome,[5],inactive
same,outcome,[6],inactive
CCCCCCC(C)(C)S,outcome,[1],inactive
same,outcome,[2],inactive
same,outcome,[3],inactive
same,outcome,[4],inactive
same,outcome,[5],inactive
same,outcome,[6],inactive
CC=Cc1ccc(OC)c(OC)c1,outcome,[1],inactive
same,outcome,[3],inactive
same,AC50,[4],27.6 µM (active)
C=C(CC(=O)O)C(=O)O,outcome,[1],inactive
same,outcome,[2],inactive
same,outcome,[3],inactive
same,outcome,[4],inactive
same,outcome,[5],inactive
same,outcome,[6],inactive
CCC1CCCCC1,outcome,[1],inactive
same,outcome,[7],inactive
same,outcome,[2],inactive
same,outcome,[4],inactive
same,outcome,[5],inactive
same,outcome,[6],inactive
COc1cc(CCC(C)=O)ccc1O,outcome,[1],inactive
same,outcome,[2],inactive
same,outcome,[3],inactive
same,outcome,[4],inactive
CCN(CCN)c1cccc(C)c1,outcome,[1],inactive
same,outcome,[7],inactive
same,outcome,[3],inactive
same,outcome,[4],inactive
same,outcome,[5],inactive
O=C(Nc1ccc([N+](=O)[O-])cc1)Nc1ccc([N+](=O)[O-])cc1 (tested in a mixture with another compound),outcome,[1],inactive
same,outcome,[3],inactive
same,outcome,[4],inactive
same,outcome,[5],inactive
FC(F)(F)COCC(F)(F)F,outcome,[1],inactive
same,outcome,[2],inactive
same,outcome,[4],inactive
same,outcome,[6],inactive
Cc1ccc(OC(=O)c2ccccc2O)cc1,outcome,[1],inactive
same,outcome,[3],inactive
same,outcome,[4],inactive
CCCCCCCCCCCC(=O)OCC(O)CO (configuration not stated),AC50,[1],100 µM (active)
same,AC50,[3],100 µM (active)
same,outcome,[4],inactive
same,outcome,[5],inactive
CC1=NN(c2ccc(S(=O)(=O)O)cc2)C(=O)C1,outcome,[1],inactive
same,outcome,[7],inactive
same,outcome,[2],inactive
same,outcome,[4],inactive
same,outcome,[5],inactive
same,outcome,[6],inactive
CCOC(=O)CCc1ccccc1,outcome,[1],inactive
same,outcome,[3],inactive
same,outcome,[4],inactive
same,outcome,[5],inactive
Nc1c(S(=O)(=O)O)cc(Br)c2c1C(=O)c1ccccc1C2=O,outcome,[1],inactive
same,AC50,[3],27.5 µM (active)
same,AC50,[4],40.2 µM (active)
BrCc1cccc(Oc2ccccc2)c1,outcome,[1],inactive
same,AC50,[3],44.8 µM (active)
same,AC50,[4],43.3 µM (active)
C=C(C)C1CC=C(C)C(=O)C1 (configuration not stated),outcome,[1],inactive
same,outcome,[2],inactive
same,outcome,[3],inactive
same,outcome,[4],inactive
C=CC(=C)CCCC(C)(C)OC(C)=O,outcome,[1],inactive
same,outcome,[7],inactive
same,outcome,[3],inactive
same,outcome,[4],inactive
O=C(O)c1cc(C(=O)O)cc([N+](=O)[O-])c1,outcome,[1],inactive
same,outcome,[7],inactive
same,outcome,[4],inactive
same,outcome,[6],inactive
COc1ccccc1N=Nc1c(S(=O)(=O)O)cc2cc(S(=O)(=O)O)cc(NC(C)=O)c2c1O,outcome,[1],inactive
same,outcome,[7],inactive
same,outcome,[3],inactive
same,outcome,[4],inactive
same,outcome,[5],inactive
same,outcome,[6],inactive
OCc1cccc(Oc2ccccc2)c1,outcome,[1],inactive
same,AC50,[3],74.7 µM (active)
same,outcome,[4],inactive
CC=CC=CCOC(=O)C(C)C,outcome,[1],inactive
same,AC50,[3],11.1 µM (active)
same,outcome,[4],inactive
Cc1cc(S(=O)(=O)O)ccc1N=Nc1c(O)ccc2ccccc12,outcome,[1],inactive
same,outcome,[7],inactive
same,outcome,[2],inactive
same,outcome,[4],inactive
same,outcome,[5],inactive
same,outcome,[6],inactive
CCOc1ccc(NC(=O)CC(C)=O)cc1,outcome,[1],inactive
same,outcome,[7],inactive
same,outcome,[4],inactive
same,outcome,[6],inactive
CCCOCCO,outcome,[1],inactive
same,outcome,[7],inactive
same,outcome,[3],inactive
same,outcome,[4],inactive
same,outcome,[6],inactive
COc1ccc(CCO)cc1,outcome,[1],inactive
same,outcome,[7],inactive
same,outcome,[5],inactive
c1ccc2[nH]cnc2c1,outcome,[1],inactive
same,outcome,[2],inactive
same,outcome,[4],inactive
same,outcome,[5],inactive
same,outcome,[6],inactive
CC[N+](C)(CC)CC,outcome,[1],inactive
same,outcome,[2],inactive
same,outcome,[3],inactive
same,outcome,[4],inactive
same,outcome,[5],inactive
COC(=O)c1ccc(OC)cc1,outcome,[1],inactive
same,outcome,[3],inactive
same,outcome,[4],inactive
CC(=O)O[C@@H]1C[C@@H]2CC[C@@]1(C)C2(C)C,outcome,[1],inactive
same,outcome,[2],inactive
same,outcome,[4],inactive
same,outcome,[5],inactive
CCOCCOCCOCC,outcome,[1],inactive
same,outcome,[2],inactive
same,outcome,[3],inactive
same,outcome,[6],inactive
CCCCCCCCCC(=O)OC,outcome,[1],inactive
same,AC50,[3],57.1 µM (active)
same,outcome,[4],inactive
O=C(Nc1ccc2c(c1)Cc1ccccc1-2)C(F)(F)F,outcome,[1],inactive
same,outcome,[2],inactive
same,outcome,[3],inactive
same,AC50,[4],27.7 µM (active)
COC(=O)c1cccnc1,outcome,[1],inactive
same,outcome,[7],inactive
same,outcome,[5],inactive
same,outcome,[6],inactive
CCOC(=O)c1ccc(N)cc1,outcome,[1],inactive
same,outcome,[3],inactive
same,outcome,[4],inactive
Nc1ccc(Cl)c([N+](=O)[O-])c1,outcome,[1],inactive
same,outcome,[3],inactive
same,outcome,[4],inactive
C=Cc1ccc(C(C)(C)C)cc1,outcome,[8],inactive
same,outcome,[4],inactive
CC(=O)C1(C)CC2=C(CCCC2(C)C)CC1C (configuration not stated),AC50,[9],12.8 µM (active)
same,AC50,[10],6.69 µM (active)
same,AC50,[3],100 µM (active)
same,AC50,[4],9.83 µM (active)
CN1CCOCC1,outcome,[7],inactive
same,outcome,[2],inactive
same,outcome,[5],inactive
same,outcome,[6],inactive
CCCC(O)C(O)CO (configuration not stated),outcome,[8],inactive
same,outcome,[4],inactive
same,outcome,[5],inactive
same,outcome,[6],inactive
C=CCN(CC=C)CC=C,outcome,[7],inactive
same,outcome,[4],inactive
same,outcome,[6],inactive
CC(C)OCCO,outcome,[7],inactive
same,outcome,[4],inactive
same,outcome,[6],inactive
